# In ChEMBL document CHEMBL3988442, “University of Dundee, Small-Polar-MMV Screening Library” (2021):
# For part of these data: Entries with a potency or affinity are not part of this list.
# Assays:
# Set-up in all cases: scale not given: direction of the effect not stated beside the values
# [1] = biological target: Protein translocase subunit SecA (Escherichia coli (strain K12)) (UniProt P10408); assay: Assay to Identify E. coli SecA ATPase Inhibitors; type: functional; conditions: 30 µM
# [2] = biological target: T1, Ubiquitin-activating enzyme e1, putative (Leishmania donovani (strain BPK282A1)) (UniProt E9BSI1); assay: Leishmania donovani Ubiquitin Activating Enzyme (LdE1); type: functional; conditions: 30 µM
# T1 sequence (whole entry): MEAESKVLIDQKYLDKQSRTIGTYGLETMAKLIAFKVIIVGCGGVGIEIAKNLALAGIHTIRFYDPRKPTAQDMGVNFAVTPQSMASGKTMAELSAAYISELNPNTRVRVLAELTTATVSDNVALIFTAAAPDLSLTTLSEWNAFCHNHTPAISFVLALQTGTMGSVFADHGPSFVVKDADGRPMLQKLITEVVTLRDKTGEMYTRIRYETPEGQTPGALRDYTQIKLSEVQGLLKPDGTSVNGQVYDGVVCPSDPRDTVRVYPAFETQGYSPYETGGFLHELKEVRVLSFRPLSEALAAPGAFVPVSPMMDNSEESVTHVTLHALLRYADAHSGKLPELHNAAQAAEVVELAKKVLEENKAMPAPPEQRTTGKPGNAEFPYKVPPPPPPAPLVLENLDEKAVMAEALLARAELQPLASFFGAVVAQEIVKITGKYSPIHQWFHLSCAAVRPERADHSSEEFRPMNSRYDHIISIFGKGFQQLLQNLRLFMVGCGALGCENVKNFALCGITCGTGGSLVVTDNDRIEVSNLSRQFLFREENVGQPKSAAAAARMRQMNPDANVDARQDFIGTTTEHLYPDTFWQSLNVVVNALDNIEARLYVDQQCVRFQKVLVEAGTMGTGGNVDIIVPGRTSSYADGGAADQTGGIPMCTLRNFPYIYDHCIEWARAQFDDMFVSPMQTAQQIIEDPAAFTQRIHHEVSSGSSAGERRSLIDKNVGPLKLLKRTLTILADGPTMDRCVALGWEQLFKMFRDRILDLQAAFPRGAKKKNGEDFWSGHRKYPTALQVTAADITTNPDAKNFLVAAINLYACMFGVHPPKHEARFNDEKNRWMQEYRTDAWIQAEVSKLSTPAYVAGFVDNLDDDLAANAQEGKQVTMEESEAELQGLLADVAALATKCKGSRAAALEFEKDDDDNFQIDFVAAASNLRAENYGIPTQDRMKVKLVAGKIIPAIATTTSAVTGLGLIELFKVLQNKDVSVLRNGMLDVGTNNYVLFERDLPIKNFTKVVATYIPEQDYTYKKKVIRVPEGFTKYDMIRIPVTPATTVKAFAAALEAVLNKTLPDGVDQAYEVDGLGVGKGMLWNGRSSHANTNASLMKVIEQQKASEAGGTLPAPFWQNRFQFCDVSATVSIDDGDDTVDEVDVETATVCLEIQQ
# [3] = biological target: Sialic acid-binding Ig-like lectin 9 (Homo sapiens) (UniProt Q9Y336); assay: Hs-Siglec9 ALPHAscreen SOP 20170721; conditions: 10 µM
# Sialic acid-binding Ig-like lectin 9 (Homo sapiens), sequence (Q9Y336 whole entry): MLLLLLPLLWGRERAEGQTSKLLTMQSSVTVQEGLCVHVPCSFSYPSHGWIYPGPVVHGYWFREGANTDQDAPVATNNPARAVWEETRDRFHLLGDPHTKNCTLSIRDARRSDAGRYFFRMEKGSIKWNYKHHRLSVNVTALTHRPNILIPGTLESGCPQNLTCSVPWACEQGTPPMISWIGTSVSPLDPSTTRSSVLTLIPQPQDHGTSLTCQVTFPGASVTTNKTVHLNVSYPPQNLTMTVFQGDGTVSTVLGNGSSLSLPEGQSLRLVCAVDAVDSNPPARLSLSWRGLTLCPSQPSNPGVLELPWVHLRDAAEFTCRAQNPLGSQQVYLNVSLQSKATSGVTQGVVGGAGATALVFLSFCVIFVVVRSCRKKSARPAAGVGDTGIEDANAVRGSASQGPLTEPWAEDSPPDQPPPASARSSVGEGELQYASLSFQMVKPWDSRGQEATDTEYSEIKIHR
# Trypanosoma cruzi = assay: Trypanosoma cruzi phosphomannomutase and mannose-1-phosphate guanylyltransferase assay; type: functional; conditions: 10 µM
# [4] = biological target: T2, Arginase-2, mitochondrial (Homo sapiens) (UniProt P78540); assay: in vitro enzyme assay to detect the production of urea directly proportional to the activity of Arginase II; type: functional; conditions: 33.3 µM; further: in the data most compounds retested in dose-response had high values
# T2 sequence (whole entry): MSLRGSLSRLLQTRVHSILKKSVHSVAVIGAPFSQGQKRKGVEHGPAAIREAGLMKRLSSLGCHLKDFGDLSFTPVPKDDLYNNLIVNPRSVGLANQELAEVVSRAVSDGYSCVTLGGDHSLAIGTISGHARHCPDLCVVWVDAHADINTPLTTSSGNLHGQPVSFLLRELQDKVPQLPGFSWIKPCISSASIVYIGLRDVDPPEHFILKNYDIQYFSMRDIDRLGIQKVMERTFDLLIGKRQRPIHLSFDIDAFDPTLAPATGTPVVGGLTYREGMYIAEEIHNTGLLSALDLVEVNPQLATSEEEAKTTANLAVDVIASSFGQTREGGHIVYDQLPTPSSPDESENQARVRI
# [5] = biological target: T3, Proteasome subunit beta (Trypanosoma cruzi) (UniProt O96673); assay: Trypanosoma cruzi proteasome chymotrypsin-like activity (TcProtChymo) assay.; further: in the data most compounds retested in dose-response had high values; type: functional; conditions: 9.37 µM
# T3 sequence (whole entry): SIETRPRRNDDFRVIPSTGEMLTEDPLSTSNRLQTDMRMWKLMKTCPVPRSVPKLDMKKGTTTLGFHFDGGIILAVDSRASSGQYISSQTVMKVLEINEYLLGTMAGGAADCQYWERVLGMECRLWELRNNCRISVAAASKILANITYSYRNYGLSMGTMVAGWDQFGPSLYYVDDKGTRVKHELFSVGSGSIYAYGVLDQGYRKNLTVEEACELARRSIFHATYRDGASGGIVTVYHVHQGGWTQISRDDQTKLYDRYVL
# Homo sapiens = organism: Homo sapiens; assay: To identify inhibition of the IFN signalling (Jak-Stat) pathway via expression of an eGFP reporter gene under the control of an IFN-stimulated response element (ISRE) containing MxA promoter.; type: functional; conditions: 30 µM
# [6] = biological target: T4, Tyrosyl-tRNA synthetase, putative (Trypanosoma cruzi (strain CL Brener)) (UniProt Q4DSP6); assay: Trypanosoma cruzi tyrosyl tRNA synthetase (TcYRS) _High Tyrosine SOP; type: functional; conditions: 30 µM; further: in the data most compounds retested in dose-response had high values
# T4 sequence (whole entry): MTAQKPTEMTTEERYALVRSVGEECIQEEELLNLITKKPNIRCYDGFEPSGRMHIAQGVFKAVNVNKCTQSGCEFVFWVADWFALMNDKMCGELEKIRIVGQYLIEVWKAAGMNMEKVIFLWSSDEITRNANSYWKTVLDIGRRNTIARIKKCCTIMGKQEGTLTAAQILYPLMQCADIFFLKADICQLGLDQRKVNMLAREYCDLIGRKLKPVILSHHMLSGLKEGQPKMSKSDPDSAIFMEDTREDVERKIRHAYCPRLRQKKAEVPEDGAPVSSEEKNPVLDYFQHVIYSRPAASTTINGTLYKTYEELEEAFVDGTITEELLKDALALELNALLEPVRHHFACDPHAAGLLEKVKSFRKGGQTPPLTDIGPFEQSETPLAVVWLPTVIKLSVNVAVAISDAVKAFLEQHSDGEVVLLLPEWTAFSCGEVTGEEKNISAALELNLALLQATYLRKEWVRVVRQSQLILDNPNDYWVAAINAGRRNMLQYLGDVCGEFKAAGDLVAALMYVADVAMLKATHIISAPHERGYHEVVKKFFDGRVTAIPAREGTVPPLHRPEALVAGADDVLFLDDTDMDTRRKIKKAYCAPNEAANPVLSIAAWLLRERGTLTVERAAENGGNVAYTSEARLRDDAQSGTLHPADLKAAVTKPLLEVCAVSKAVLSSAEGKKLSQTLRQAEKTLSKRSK
# [7] = biological target: T4, Tyrosyl-tRNA synthetase, putative (Trypanosoma cruzi (strain CL Brener)); assay: Trypanosoma cruzi tyrosyl tRNA synthetase (TcYRS) SOP; type: functional; conditions: 30 µM
# [8] = biological target: Chromo domain-containing protein 1 (Saccharomyces cerevisiae (strain ATCC 204508 / S288c) (Baker's yeast)) (UniProt P32657); assay: ScCHD-1 Enzyme Inhibition Assay; type: functional; conditions: 30 µM; further: in the data most compounds retested in dose-response had high values
# Chromo domain-containing protein 1 (Saccharomyces cerevisiae (strain ATCC 204508 / S288c) (Baker's yeast)), sequence (P32657 whole entry, the tested form may be a part): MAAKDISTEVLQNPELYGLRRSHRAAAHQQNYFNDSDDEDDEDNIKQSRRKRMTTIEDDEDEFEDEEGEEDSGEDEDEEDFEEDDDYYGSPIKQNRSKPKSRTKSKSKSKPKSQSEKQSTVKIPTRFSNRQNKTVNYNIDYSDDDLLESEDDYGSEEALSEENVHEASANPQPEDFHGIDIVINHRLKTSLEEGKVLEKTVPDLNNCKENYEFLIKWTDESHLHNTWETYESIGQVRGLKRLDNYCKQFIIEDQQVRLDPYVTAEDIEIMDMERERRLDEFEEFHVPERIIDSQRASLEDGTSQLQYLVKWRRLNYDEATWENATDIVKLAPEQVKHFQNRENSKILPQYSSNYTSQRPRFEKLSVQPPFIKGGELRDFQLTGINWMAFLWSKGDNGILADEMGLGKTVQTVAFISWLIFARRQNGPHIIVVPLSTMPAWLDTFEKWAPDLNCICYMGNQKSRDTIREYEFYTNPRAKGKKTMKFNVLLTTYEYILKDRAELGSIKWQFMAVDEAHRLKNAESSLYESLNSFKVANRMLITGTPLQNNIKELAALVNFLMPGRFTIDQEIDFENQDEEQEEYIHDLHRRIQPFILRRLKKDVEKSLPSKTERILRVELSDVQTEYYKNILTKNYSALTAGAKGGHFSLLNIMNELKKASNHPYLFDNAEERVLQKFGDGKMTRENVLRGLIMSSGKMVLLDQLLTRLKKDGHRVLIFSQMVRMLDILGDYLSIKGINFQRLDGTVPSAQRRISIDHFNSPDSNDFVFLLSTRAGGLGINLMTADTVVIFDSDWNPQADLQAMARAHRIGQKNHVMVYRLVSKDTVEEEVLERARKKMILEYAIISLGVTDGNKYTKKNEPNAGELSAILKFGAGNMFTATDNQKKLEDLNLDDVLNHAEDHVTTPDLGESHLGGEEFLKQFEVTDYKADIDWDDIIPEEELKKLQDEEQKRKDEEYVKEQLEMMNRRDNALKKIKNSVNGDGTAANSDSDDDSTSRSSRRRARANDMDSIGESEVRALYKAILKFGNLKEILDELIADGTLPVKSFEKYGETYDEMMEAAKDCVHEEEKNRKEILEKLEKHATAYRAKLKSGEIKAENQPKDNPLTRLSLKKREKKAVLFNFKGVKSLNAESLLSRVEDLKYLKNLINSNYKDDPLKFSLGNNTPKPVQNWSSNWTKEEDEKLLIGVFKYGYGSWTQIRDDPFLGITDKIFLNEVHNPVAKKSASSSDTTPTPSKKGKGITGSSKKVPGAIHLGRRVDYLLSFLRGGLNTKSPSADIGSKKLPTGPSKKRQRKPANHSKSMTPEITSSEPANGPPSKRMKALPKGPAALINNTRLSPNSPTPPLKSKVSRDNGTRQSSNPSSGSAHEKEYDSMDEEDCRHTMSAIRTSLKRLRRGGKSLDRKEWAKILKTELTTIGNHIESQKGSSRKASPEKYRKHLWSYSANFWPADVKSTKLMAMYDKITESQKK
# Protein translocase subunit SecA (Escherichia coli (strain K12)), sequence (P10408 whole entry): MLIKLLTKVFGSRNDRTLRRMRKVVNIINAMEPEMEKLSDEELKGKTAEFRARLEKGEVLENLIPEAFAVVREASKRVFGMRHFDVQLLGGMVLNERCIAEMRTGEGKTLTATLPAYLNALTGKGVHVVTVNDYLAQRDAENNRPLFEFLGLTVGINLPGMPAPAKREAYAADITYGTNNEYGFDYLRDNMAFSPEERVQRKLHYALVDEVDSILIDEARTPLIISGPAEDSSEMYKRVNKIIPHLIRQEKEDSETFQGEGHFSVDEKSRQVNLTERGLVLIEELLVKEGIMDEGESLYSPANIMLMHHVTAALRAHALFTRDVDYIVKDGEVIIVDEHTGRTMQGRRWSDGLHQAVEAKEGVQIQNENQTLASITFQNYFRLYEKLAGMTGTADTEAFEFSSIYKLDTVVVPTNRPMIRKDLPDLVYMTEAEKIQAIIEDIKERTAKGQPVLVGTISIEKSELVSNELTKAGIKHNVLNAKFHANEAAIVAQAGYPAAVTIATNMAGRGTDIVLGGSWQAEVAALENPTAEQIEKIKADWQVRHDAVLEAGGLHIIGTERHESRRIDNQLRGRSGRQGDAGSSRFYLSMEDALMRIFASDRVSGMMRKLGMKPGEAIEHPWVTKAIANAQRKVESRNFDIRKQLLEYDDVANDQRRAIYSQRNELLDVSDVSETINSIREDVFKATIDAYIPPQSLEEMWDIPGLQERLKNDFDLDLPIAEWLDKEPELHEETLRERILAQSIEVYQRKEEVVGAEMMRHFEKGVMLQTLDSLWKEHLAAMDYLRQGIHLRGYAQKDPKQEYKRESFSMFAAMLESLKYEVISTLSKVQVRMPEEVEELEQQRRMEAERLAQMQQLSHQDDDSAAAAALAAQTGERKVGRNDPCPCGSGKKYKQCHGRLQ
Structure (SMILES),Percent Effect [1],Percent Effect [2],Percent Effect [3],Percent Effect (Trypanosoma cruzi),Percent Effect [4],Percent Effect [5],Percent Effect (Homo sapiens),Percent Effect [6],Percent Effect [7],Percent Effect [8]
CN(C)CC1CN(Cc2ccc3c(c2)OCO3)Cc2nccn2C1 (stereo not given),-10.1%,-42.9%,7.99%,0.682%,-3.64%,5.56%,12.4%,0.526%,0%,-1.33%
CN(Cc1ccccc1)CC(O)Cn1cnc2ccsc2c1=O (stereo not given),-3.3%,5.13%,-3.73%,8.36%,-0.41%,1.62%,17.5%,0.478%,1.21%,3.76%
Cc1nc(CNC(=O)NCC(O)c2ccc(F)cc2F)cs1 (stereo not given),0.239%,13.3%,-2.61%,-4.62%,2.22%,9.75%,-4.09%,8.95%,15.4%,-9.8%
CN(C)CCN1CCCC12CCN(C(=O)c1cnccn1)CC2,-2.79%,11.7%,2.72%,2.81%,4.57%,3.69%,0.368%,7.73%,15%,-6.82%
CN(Cc1ccsc1)C(=O)CN1CCOC(Cn2cccn2)C1 (stereo not given),-9.25%,7.79%,-1.67%,-1.49%,-0.615%,-3.51%,19.9%,0%,-16.5%,-7.08%
COCCOc1cccc(C(=O)N2CCCC(n3ccnc3C)C2)c1 (stereo not given),-2.56%,13%,8.18%,4.85%,-2.25%,0.877%,1.8%,0%,18.8%,-12.3%
O=C(NCCn1ccnc1)N1CCN(c2nccs2)CC1,-0.752%,15.6%,-5.93%,-7.28%,4.71%,18.2%,6.33%,2.94%,7.06%,-11.9%
Cc1cccc(CN2C[C@@H]3COC[C@]3(CNC(=O)c3ccsc3)C2)n1,-7.55%,9.09%,-4.17%,1.27%,-3.64%,22.3%,-5.86%,7.89%,12.8%,108%
CN1CCOC(CNC(=O)Cc2ccccc2F)C1 (stereo not given),-1.65%,15.4%,-3.95%,3.47%,4.1%,8.11%,-18.4%,7.18%,25.3%,-5.49%
O=C(NCc1nn(-c2ccccc2)c2c1CCC2)N1CCSCC1,-6.8%,-2.56%,-13.1%,12.7%,-1.64%,7.25%,15.5%,2.39%,13.2%,-7.59%
COc1ncc(CN2CC[C@@](C)(O)[C@H](Oc3cccc(F)c3)C2)cn1,-2.75%,9.33%,-0.132%,-2.76%,-1.33%,6.73%,8.72%,4.23%,10%,-23.1%
CN1CCN(c2ncnc3c2c(C(=O)NC2CC2)c2ccccn23)CC1,-0.824%,-6.49%,1.78%,-5.16%,3.24%,-2.56%,0.0174%,-1.58%,0%,-13.6%
COc1ccc(CC(=O)NC2(C)CCS(=O)(=O)C2)cc1F (stereo not given),-0.834%,10.7%,-4.85%,0.803%,-1.77%,4.5%,8.89%,5.79%,12.8%,-12.7%
Cc1c(F)cc(C(=O)O)cc1S(=O)(=O)Nc1ccc2c(c1)OCCO2,-4.72%,5.13%,0.878%,7.42%,-4.51%,2.82%,-3.86%,-5.26%,1.21%,-2.48%
CC1CCCCN1Cc1ccc(-c2ccccc2C(=O)O)cc1 (stereo not given),-1.02%,4%,1.22%,-4.73%,0.443%,7.39%,12.3%,2.12%,2.5%,-21.8%
COc1ccc(C[C@H]2CN(C(=O)CN(C)C)CC[C@H]2OC)cc1,-1.58%,14.3%,1.4%,0.563%,0%,-4.21%,5.12%,-8.7%,10%,-0.592%
CC(C)(N)C(=O)N1CCCC1c1cncc(Oc2ccc(F)cc2)n1 (stereo not given),-4.32%,17.3%,10.6%,0.789%,-0.443%,1.31%,-1.85%,6.35%,15%,-24.2%
CC(c1nc(C2CC2)no1)N1CCN(Cc2cccc(C#N)c2)CC1 (stereo not given),-5.05%,15.4%,-15.7%,5.35%,-4.1%,10.5%,3.36%,3.35%,20.5%,-0.399%
Cn1nc2c(cc1=O)CN(Cc1nc(-c3cccs3)no1)CC2,-4.37%,5.33%,3.65%,1.61%,-1.77%,13.7%,12.3%,-0.526%,2.56%,-8.34%
CS(=O)(=O)c1ccc(NC(=O)NCc2ccc3c(c2)CCC3)cn1,-2.45%,0%,-3.31%,4.04%,-38.9%,-6.06%,4.37%,5.26%,8.43%,-1.11%
Cc1cc(OCC(=O)NS(=O)(=O)c2c(C)noc2C)ccc1Cl,-0.396%,-5.13%,2.29%,4.79%,0%,1.28%,18.7%,-5.26%,-1.21%,0.575%
